# In the supplement of paper PMC6555819:
# Legend:
# Assay in all cases: PBM binding z-score (relative to random genomic background probes); higher = stronger binding; sequences stand for … in GC…GCGATTGACAGCGTAGAATGAAGG
# [1] = tested on: FXR:RXRa (NR concentration 270 nM, RXRa partner concentration 90 nM)
# Outline: (§1)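 Random background probes are the reference for binding z-scores. These scores derive from regression-normalized fluorescence on custom Agilent 4×180K protein-binding microarrays incubated 1 h with ligand-free nuclear receptor dimers. Binding was detected with antibodies against each partner (one per run).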
# [2] = tested on: LXRa:RXRa (NR concentration 270 nM, RXRa partner concentration 90 nM)
# Outline: as §1
# [3] = tested on: LXRa homodimer (NR concentration 270 nM)
# Outline: as §1
# [4] = tested on: LXRb:RXRa (NR concentration 270 nM, RXRa partner concentration 90 nM)
# Outline: as §1
# [5] = tested on: LXRb homodimer (NR concentration 270 nM)
# Outline: as §1
# [6] = tested on: PPARa:RXRa (NR concentration 270 nM, RXRa partner concentration 90 nM)
# Outline: as §1
# [7] = tested on: PPARg:RXRa (NR concentration 180 nM, RXRa partner concentration 90 nM)
# Outline: as §1
# [8] = tested on: PPARg:RXRa 270nM:90nM, anti-RXR (NR concentration 270 nM, RXRa partner concentration 90 nM)
# Outline: as §1
# [9] = tested on: PPARg:RXRa 30nM:10nM, anti-RXR (NR concentration 30 nM, RXRa partner concentration 10 nM)
# Outline: as §1
# [10] = tested on: PPARg:RXRa 90nM:30nM, anti-RXR (NR concentration 90 nM, RXRa partner concentration 30 nM)
# Outline: as §1
# [11] = tested on: PPARg:RXRa DBDmut IVT, anti-RXR (DBD mutation: RXRa K156A/R161A, NR concentration 270 nM, RXRa partner concentration 90 nM)
# Outline: as §1
# [12] = tested on: PPARg:RXRa IVT, anti-PPARg (NR concentration 270 nM, RXRa partner concentration 90 nM)
# Outline: as §1
# [13] = tested on: PPARg DBDmut:RXRa IVT, anti-PPARg (DBD mutation: PPARg1 K132A/R137A, NR concentration 270 nM, RXRa partner concentration 90 nM)
# Outline: as §1
# [14] = tested on: PPARg DBDmut IVT, anti-PPARg (DBD mutation: PPARg1 K132A/R137A, NR concentration 270 nM)
# Outline: as §1
# [15] = tested on: PPARg homodimer (NR concentration 180 nM)
# Outline: as §1
# [16] = tested on: PXR:RXRa (NR concentration 270 nM, RXRa partner concentration 90 nM)
# Outline: as §1
# [17] = tested on: PXR homodimer (NR concentration 270 nM)
# Outline: as §1
# [18] = tested on: RARa:RXR (NR concentration 270 nM, RXRa partner concentration 90 nM)
# Outline: as §1
# [19] = tested on: RARa homodimer (NR concentration 270 nM)
# Outline: as §1
# [20] = tested on: RARb:RXRa (NR concentration 270 nM, RXRa partner concentration 90 nM)
# Outline: as §1
Sequence,PBM binding z-score [1],PBM binding z-score [2],PBM binding z-score [3],PBM binding z-score [4],PBM binding z-score [5],PBM binding z-score [6],PBM binding z-score [7],PBM binding z-score [8],PBM binding z-score [9],PBM binding z-score [10],PBM binding z-score [11],PBM binding z-score [12],PBM binding z-score [13],PBM binding z-score [14],PBM binding z-score [15],PBM binding z-score [16],PBM binding z-score [17],PBM binding z-score [18],PBM binding z-score [19],PBM binding z-score [20]
ACAGACAGGTGAGTGAAGATAACTCAGCTGGACG,-0.343,-0.53,-0.558,-0.776,-0.749,-0.453,0.887,-0.267,0.137,-0.0703,0.148,0.126,0.243,0.332,-0.119,-0.523,-0.597,-0.226,0.147,0.137
CCTATTAGTTGACCATAAGGGCAATCGAAGCTCG,0.68,0.259,0.71,0.623,0.695,0.456,0.434,0.366,0.122,0.461,0.549,0.361,0.362,0.72,1.56,0.609,0.878,0.531,2.18,1.38
CAAACTAGGGCAAGGTCAAAGTCGGTTTGTGCCA,5.18,4.46,2.44,3.77,0.468,5.56,7.92,6.99,4.88,7.3,7.65,7.58,2.3,3.24,3.66,4.71,1.95,4.96,2.12,4.14
GATACAGGGTCAGCTAGAGGCCAAAGTATGGAAA,5.01,3.57,0.0556,3.09,-0.391,4.59,3.94,3.58,1.03,2.36,1.15,2.73,0.457,0.0688,3.56,4.24,0.247,5.28,0.349,4.25
CCTACTGGGCCACGAGAGGTCATTGATTCAGTGA,3.4,4.47,4.55,3.57,0.302,4.09,4.45,4.16,1.68,3.1,6.03,5.58,-0.253,-0.977,3.46,5.52,2.52,5.15,1.39,3.27
CCTAGCAGGGCAATCTGGGTCACTCAAGGCTTGA,0.679,2.4,-0.398,0.85,-0.611,2.99,2.72,2.62,0.319,1.75,4.48,5.72,-0.465,-0.641,0.648,1.65,-0.451,1.89,-0.799,2.06
TCTAGTTAGTCACGGAGGTCACACACGACGGGTA,3.07,3.04,2.41,3.3,0.442,3.76,2.22,3.13,3.48,3.22,1.76,2.1,1.18,0.869,2.2,4.09,1.01,4.71,1.62,3.26
CGTCCAAGGTCATAGGAGGTCAGTGTAGACAGAT,7.58,7.26,4.98,6.27,1.28,5.83,5.64,5.77,2.31,4.68,3.65,4.6,0.558,0.275,4.52,6.7,3.78,6.16,1.57,5.32
AGAACGAAGGCAATGAGTTGATAGCACGGGTGGC,-0.744,-0.976,-0.545,-0.999,-1.01,-0.613,0.809,-0.61,-0.619,-0.608,-0.602,-0.376,0.0932,-0.515,-1.7,-0.512,-0.132,-0.69,-0.881,-0.477
TATACAGTGTCAAAGGCCAGAGTACGAATGTCGA,0.666,0.861,0.197,0.608,0.893,2.18,3.95,4.17,2.41,3.86,0.051,2.04,0.51,1.14,0.46,0.552,0.236,1.33,0.548,1.88
GGGACGAGGGCATTCGAGTTGATAGCATGGCGAT,1.09,1.84,-0.143,0.891,0.141,1.25,0.732,0.668,-0.43,0.0864,1.51,1.47,-0.173,0.189,0.254,3.68,1.37,1.08,0.349,2
CGTTACGGGTCACTGACAGGTTATAGCATTTGGA,5.82,4.13,0.216,3.8,-0.201,5.54,4.6,4.21,1.79,3.39,3.65,3.74,0.269,0.284,2.14,3.75,-0.254,4.61,0.338,3.93
ACTAGCTGGCCAAGTTTGGGTCACTCAAACAAAG,-0.286,-0.318,-0.768,0.339,-0.865,1.03,-0.347,0.0249,-0.62,-0.218,-0.306,0.303,-0.848,-0.239,-0.138,0.38,-0.487,0.811,-1.29,1.08
ATATGTAGGTTACATCCGGGTCAGTCAGGCTATG,1.08,2.95,0.519,1.74,0.572,3.66,5.53,4.69,2.14,3.86,7.52,7.34,2.22,1.82,1.39,2.01,0.364,2.42,0.784,1.96
